This passage reports Potency results from PubChem BioAssay (Tox21).

Inconclusive results are not listed. A call without a number means that no potency is given here. Calls of active or inactive are those of the source. The call rests on the fitted dose curve; in most records, active means well fitted cell-killing curve with a large enough effect in the repeat runs; inconclusive means weak or mixed curves; inactive means flat fitted curve, though single readings scatter.
Potency means the concentration at half of the fitted maximal effect.

The nature of the experiment: qHTS assay to identify small molecule antagonists of the estrogen related receptor (ERR) signaling pathway - cell viability counter screen (AID 1224818). The note with it: ERR reporter cell line viability counter screen; series mostly up to 46.1 µM. The source says:
National Center for Advancing Translational Sciences [NCATS]
NIH Chemical Genomics Center [NCGC]
U.S. Environmental Protection Agency [EPA]
National Institutes of Environmental Health Sciences [NIEHS]
National Toxicology Program [NTP]
U.S. Food and Drug Administration [FDA]
Estrogen related receptors (ERRs), the first orphan nuclear receptors discovered, play an important role in the control of cellular energy metabolism. ERRs are required for high-energy production in response to the environmental challenges. ERR-alpha was also identified as an adverse marker for breast cancer progression; ERR-alpha-positive tumors have a poor prognosis. To screen and to identify environmental compounds that perturb the ERR signaling pathways could provide valuable information for potential therapeutic or preventive measures in the treatment of metabolic disease. To differentiate true ERR antagonists or agonist from cytotoxic substances, the assay is multiplexed with cell viability assay.
Tox21 Assay Protocol Summary:
The ERR cells were dispensed at 2,000 cells/5 ul/well in 1536-well white plates using a Multidrop dispenser. After the assay plates were incubated at a 37 C/5% CO2 incubator for 6 hours, 23 nL of compounds dissolved in DMSO, positive and negative controls or DMSO only was transferred to the assay plate by a pin tool. The plates were incubated at 37 C for 17.5 hours. 1 ul/well of CellTiter-Fluor reagent was added into the assay plates using a Flying Reagent Dispenser. After 30 min incubation at 37 C/5% CO2, the fluorescence intensity in the plates was measured using a ViewLux plate reader.
On the technique in general: In qHTS, concentration-response curves come from the screen itself.
As to `CC(N)=O`, the Potency result is “inactive”. Next, `CC(C)(C)NCC(O)c1cc(O)cc(O)c1` (stereo not given): “inactive”. Turning to `CC(=O)N[C@@H](CS)C(=O)O`, the Potency result was “inactive”. As to `C1COC(NC(C2CC2)C2CC2)=N1`, the Potency entry was “inactive”. The same measure for `CNCCC(Oc1ccc(C(F)(F)F)cc1)c1ccccc1` (stereo not given): “inactive”; for `Cc1c(O)cccc1C(=O)N[C@@H](CSc1ccccc1)[C@H](O)CN1C[C@H]2CCCC[C@H]2C[C@H]1C(=O)NC(C)(C)C`: 10.6 µM (active). For the molecule `NNCCc1ccccc1`, the Potency result was “inactive”. As for `NC(=Nc1ccccc1)Nc1ccccc1`, the Potency result was “inactive”.

For `NCCCCCC(=O)O`, the Potency entry was “inactive”. On to `c1ccc2c(c1)CCCC2C1=NCCN1` (stereo not given), for which the Potency result was “inactive”. For `CCn1cc(C(=O)O)c(=O)c2cc(F)c(N3CCNC(C)C3)c(F)c21` (stereo not given), the Potency result is “inactive”. Take `NC(Cc1ccc(Cl)cc1)C(=O)O` (stereo not given): the Potency entry was “inactive”. Turning to `CC(C)C(=O)c1c(C(C)C)nn2ccccc12`, the Potency entry is “inactive”.

Regarding `COC(=O)[C@H]1[C@H]2C[C@@H]3c4[nH]c5cc(OC)ccc5c4CCN3C[C@H]2C[C@@H](OC(=O)c2cc(OC)c(OC)c(OC)c2)[C@@H]1OC`, the Potency result is “inactive”.

With `NC(N)=Nc1nc(CSCC/C(N)=N/S(N)(=O)=O)cs1`, the Potency entry is “inactive”. Turning to `[Cl][In]([Cl])[Cl]`, the Potency result was “inactive”. Regarding `Cc1scc2c1N(C(=O)CN1CCN(C)CC1)c1ccccc1NC2=O`, the Potency result is “inactive”. In the case of `O=C1NCC2(CCN(CCc3ccccc3)CC2)O1`, the Potency entry is “inactive”. The same measure for `Clc1ccc2c(c1)C(N1CCNCC1)=Nc1ccccc1O2`: “inactive”; for `COc1ccc(CCN(C)CCCC(C#N)(c2ccc(OC)c(OC)c2)C(C)C)cc1OC` (stereo not given): “inactive”; for `Cc1ccc(-c2cc(C(F)(F)F)nn2-c2ccc(S(N)(=O)=O)cc2)cc1`: “inactive”. In the case of `NC12CC3CC(CC(C3)C1)C2`, the Potency result is “inactive”. Next, `CC(C(O)c1ccc(O)cc1)N1CCC(Cc2ccccc2)CC1` (stereo not given): “inactive”; `CCN1CCCC1CNC(=O)c1cc(S(=O)(=O)CC)c(N)cc1OC` (stereo not given): “inactive”.

In the case of `CNC1(C)C2CCC(C2)C1(C)C` (stereo not given), the Potency entry is “inactive”. Take `NCCO`: the Potency result is “inactive”. Regarding `CC1COc2c(N3CCN(C)CC3)c(F)cc3c(=O)c(C(=O)O)cn1c23` (stereo not given), the Potency result is “inactive”. Turning to `COc1nc(C)nc(Cl)c1NC1=NCCN1`, the Potency result is “inactive”. On to `O=C(O)CP(=O)(O)O`, for which the Potency entry was “inactive”. `NC(N)=NC(=O)Cc1c(Cl)cccc1Cl`: the Potency result was “inactive”.

With `N[C@@H]1CONC1=O`, the Potency result is “inactive”.

On to `CCCNC(C)C(=O)Nc1ccccc1C` (stereo not given), for which the Potency result is “inactive”. Take `CC(=O)OCC1=C(C(=O)O)N2C(=O)[C@@H](NC(=O)Cc3cccs3)[C@H]2SC1`: the Potency entry is “inactive”. The same measure for `c1cnc2cc3c(cc2n1)C1CNCC3C1`: “inactive”. `O=C1CC2(CCCC2)CC(=O)N1CCCCN1CCN(c2ncccn2)CC1`: the Potency entry was “inactive”.
